Here are results for 41 compounds from PubChem BioAssay AID602314 (ICCB-Longwood Screening Facility, Harvard Medical School, 2012).

Screen size: about 84,000 compounds; about 110 (0.13%) were called active. Cut-off read from the data, not from the text of the source: active = inhibition above about 30% (passing the limit was not always enough); inactive = the rest. The list comes from a sample in which actives are over-represented; it also holds similar structures and randomly drawn compounds.

The experiment deals with MgrA (MarR family transcriptional regulator), Staphylococcus aureus Newman. The experiment can be described thus: S. aureus MgrA activity modulators, primary screen, biochemical, S. aureus Newman, fluorescence polarization (AID 602314).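 Note: 0% = protein plus DNA without compound and 100% = DNA alone without protein; higher means less MgrA bound to DNA so lower polarization.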 As to conditions: MgrA-DNA binding, stronger effect = higher value, concentration not given here.
On to `O=C(O)C1=Cc2sc3c(c2CS1)CCCC3`, for which the inhibition is 72.7% (active).

Regarding `CCCCn1c(SCC(=O)N(C(C)C)C(C)C)nc2c1c(=O)n(C)c(=O)n2C`, the inhibition was 0.4% (inactive).

Consider `C=CCNC(=O)c1cc(-c2ccccc2O)on1`, for which the inhibition was 0.8% (inactive).

Regarding `COc1ccc(CCN(Cc2cc3cc4c(cc3[nH]c2=O)OCO4)C(=O)c2ccncc2)cc1OC`, the inhibition was 2.6% (inactive).

Turning to `COc1ccc2[nH]c(=O)c(CN(Cc3ccc(C)cc3)C(C)=O)cc2c1`, the inhibition is 3.85% (inactive).

On to `CC(NC(=S)Nc1ccc(S(N)(=O)=O)cc1)c1ccc2c(c1)OCO2` (stereo unspecified), for which the inhibition was 0.45% (inactive).

With `OC1(C(F)(F)F)CC(c2ccccc2)=NN1c1cccc2cccnc12` (stereo unspecified), the inhibition is -1.3% (inactive).

On to `N#C/C(=C\C=C\c1ccccc1)c1nc2ccccc2[nH]1`, for which the inhibition is 9.2% (inactive).

As to `COc1ccccc1NC(=O)C1CC(=O)N(CCc2ccccc2)C(=Nc2ccccc2)S1` (stereo unspecified), the inhibition was 0.9% (inactive).

With `Nc1cc(C(=O)OCC(=O)NC2CCCCCC2)ccc1Cl`, the inhibition was -0.65% (inactive).

Turning to `N#CCc1ccc(OCc2ccc(Cl)c(Cl)c2)cc1`, the inhibition was -1.9% (inactive).

For `CCOCCOC(=O)C1=C(C)NC2=C(C(=O)CC(c3ccccc3)C2)C1c1cc2c(cc1Br)OCO2` (stereo unspecified), the inhibition was -2.9% (inactive).

As for `Cc1ccc2cc(C#N)c(SCC(=O)Nc3ccccc3)nc2c1`, the inhibition was -0.85% (inactive).

Take `CC(=O)Nc1ccc(-c2nc(-c3ccccc3)c3cc(C)ccc3n2)cc1`: the inhibition is 0.5% (inactive).

For the compound `COc1ccc(C)c2c1CCCC2=O`, the inhibition was -1.4% (inactive).

With `CCNc1sc(C(=O)OC)c(N)c1C#N`, the inhibition was 0.25% (inactive).

As to `O=C(Nc1ccccc1)OCC12COC(c3ccccc3)N1C(c1ccccc1)OC2` (stereo unspecified), the inhibition was -1.5% (inactive).

With `Cc1ccc(C(=O)[C@@H]2[C@@H](C(C)(C)C)C(C#N)(C#N)[C@@]3(C)C=Cc4ccccc4N23)cc1`, the inhibition is -0.85% (inactive).

On to `O=C(c1cnn2c(C(F)F)cc(-c3ccccc3)nc12)N1CCCC1`, for which the inhibition is -0.35% (inactive).

With `COc1ccccc1N1C(=O)NC(=O)/C(=C/c2cn(C(C)=O)c3ccccc23)C1=O`, the inhibition is 10.3% (inactive).

With `COc1ccc2nc(SCC(=O)c3ccc(Cl)c(Cl)c3)[nH]c2c1`, the inhibition is -2.6% (inactive).

For `COc1ccc(O)c(/C=N/NC(=O)c2ccn(Cc3ccc(Cl)cc3)n2)c1`, the inhibition was 2.4% (inactive).

Regarding `CCOC(=O)c1sc(NC(C)=O)c(C#N)c1C`, the inhibition is -2.1% (inactive).

Regarding `O=C(COc1ccc(C2Nc3cccc4cccc(c34)N2)cc1)Nc1ccccc1`, the inhibition is 1.95% (inactive).

On to `CC1(C)CC(=O)C2=C(C1)OC1=C(C(=O)CC(C)(C)C1)C2c1cn(Cc2ccc(Cl)cc2Cl)nc1-c1ccccc1`, for which the inhibition is -0.5% (inactive).

Take `O=C(OC(C(=O)c1ccccc1)c1ccccc1)c1cccc(O)c1` (stereo unspecified): the inhibition is -1% (inactive).

With `CN(C(=O)c1cc2nc(-c3ccco3)cc(C(F)(F)F)n2n1)c1ccc(OC(F)(F)F)cc1`, the inhibition was -0.95% (inactive).

Regarding `COc1ccc(NC(=O)Nc2ccc(N3CCOCC3)cc2)cc1`, the inhibition was -0.2% (inactive).

For the compound `O=c1[nH]c(O)c(C=NCCCn2ccnc2)c(=O)[nH]1`, the inhibition is 5.6% (inactive).

For the compound `CSc1nsc(SCC(=O)OC2CC(C)CCC2C(C)C)n1` (stereo unspecified), the inhibition was 0.7% (inactive).

As for `COC(=O)C1=Cc2cc(Cl)ccc2OC1`, the inhibition is 0.15% (inactive).

Take `c1ccc2c(c1)CCN2c1nc2ccccc2n2cnnc12`: the inhibition is 0.25% (inactive).

Turning to `O=[N+]([O-])c1cc(C(F)(F)F)cc([N+](=O)[O-])c1Oc1ccc(Cl)cc1Cl`, the inhibition was 3.2% (inactive).

As for `CC1CCCN(c2ncccc2C(=O)NCC2CCCO2)C1` (stereo unspecified), the inhibition is 1.1% (inactive).

With `CCCN(CCC)S(=O)(=O)c1cccc2c(N)cccc12`, the inhibition is -2.2% (inactive).

Consider `NC(=O)c1ccccc1N=Cc1ccc2ccccc2c1`, for which the inhibition was -2.2% (inactive).

As for `O=C(CN1CCN(c2cccc(Cl)c2)CC1)c1ccc(Cl)cc1`, the inhibition is 6.3% (inactive).

In the case of `O=C(NC1CC1)C1C2C=CC3(O2)C1C(=O)N(C1CC1)C3C(=O)NC1CCCCC1` (stereo unspecified), the inhibition is 0.25% (inactive).

Turning to `O=C(c1ccco1)N1CCN(c2cnn(-c3ccccc3)c(=O)c2Cl)CC1`, the inhibition was -0.95% (inactive).

In the case of `N=C1/C(=C\c2cccn2-c2ccc3ccccc3c2)C(=O)N=C2SC=NN12`, the inhibition is 4.5% (inactive).

As to `CC(=O)Oc1ccc(OC(C)=O)c2c1C1C=CC2CC1`, the inhibition was -2.5% (inactive).
